These results are taken from PubChem BioAssay (EPA / NIEHS).

The target in test [1] is Oxysterols receptor LXR-alpha (Homo sapiens) (UniProt Q13133). Kind of test: ATG_LXRa_TRANS: Attagene TRANS-FACTORIAL HepG2 Assay for human Liver X Receptor alpha (LXRa) (AID 2282980; active means hit-call score of the fitted dose curve at least 0.9, where 1 is the maximum). The note with it: HepG2 Attagene TRANS reporter, LXRa transactivation. In a few lines:
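Chemical-induced reporter mRNA measured by RT-PCR with fluorescent labelling and capillary electrophoresis after 24 h dosing of transiently transfected HepG2 cells expressing exogenous NR-Gal4 chimeras; increases scored against DMSO baseline.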

The target of test [2] is Oxysterols receptor LXR-beta (Homo sapiens) (UniProt P55055). Kind of test: ATG_LXRb_TRANS: Attagene TRANS-FACTORIAL HepG2 Assay for human Liver X Receptor beta (LXRb) (AID 2282981; active means hit-call score of the fitted dose curve at least 0.9, where 1 is the maximum). The settings on record: HepG2 Attagene TRANS GAL4-LXRb reporter, mRNA. In a few lines:
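Gain-of-signal mRNA reporter endpoint, DMSO as negative control. Transiently transfected HepG2 cells carrying the NR-Gal4 chimera and GAL4-UAS reporter units were treated 24 h; transcripts quantified by RT-PCR and capillary electrophoresis fluorescence.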

Test [3] can be described thus: ATG_M_32_TRANS: Attagene TRANS-FACTORIAL HepG2 Assay for M32 Transcription Factor (Internal Marker) (AID 2282984; active means hit-call score of the fitted dose curve at least 0.9, where 1 is the maximum;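 further: transcript level of a background control reporter unit measured by RT-PCR and capillary electrophoresis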). The note with it: HepG2 Attagene TRANS M32 internal marker reporter. In a few lines: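 Capillary electrophoresis of 6-FAM-labelled reporter fragments gives the signal; data fitted for gain over DMSO negative control. Source: HepG2 cells bearing transient multiple reporter transcription units, 24 h exposure.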

The target in test [4] is Nuclear receptor subfamily 4 group A member 2 (Homo sapiens) (UniProt P43354). As to the kind of experiment: ATG_NURR1_TRANS: Attagene TRANS-FACTORIAL HepG2 Assay for human Nuclear Receptor Related Protein 1 (NURR1) (AID 2282985; active means hit-call score of the fitted dose curve at least 0.9, where 1 is the maximum). The note with it: HepG2 Attagene TRANS reporter, mRNA readout. A digest of the protocol:
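HepG2 / transient MRTU transfection / 24 h compound exposure / RT-PCR + CE fluorescence of reporter mRNA / gain-of-signal vs DMSO.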

The target of test [5] is Transcriptional activator Myb (Homo sapiens) (UniProt P10242). Kind of test: ATG_Myb_CIS: Attagene CIS-FACTORIAL HepG2 Assay for human Myeloblastosis (Myb) Proto-Oncogene Transcription Factor (AID 2282986). The note with it: HepG2 Attagene CIS-FACTORIAL Myb reporter transcription; actives raise or lower the signal. In a few lines:
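In this HepG2 transient-transfection format, cis-regulated reporter mRNA is quantified 24 h post-dosing by RT-PCR with capillary electrophoresis, fitted bidirectionally to DMSO baseline.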

Test [6] deals with Nuclear respiratory factor 1 (Homo sapiens) (UniProt Q16656). Kind of test: ATG_NRF1_CIS: Attagene CIS-FACTORIAL HepG2 Assay for human Nuclear Respiratory Factor 1 (NRF1) Orphan Gene (AID 2282987). The settings on record: HepG2 NRF1 cis-element reporter, Attagene multiplex; actives raise or lower the signal. A digest of the protocol: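 Using DMSO as baseline, gain- or loss-of-signal was fitted for reporter mRNA levels in HepG2 cells transiently transfected with cis-regulated reporter units. Samples were taken 24 h after dosing and read by RT-PCR with capillary electrophoresis.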

The nature of test [7]: ATG_NFI_CIS: Attagene CIS-FACTORIAL HepG2 Assay for human Nuclear Factor I (NFI) (AID 2282989). The note with it: HepG2 cis-regulatory reporter, NFI response element transcription; actives raise or lower the signal. A digest of the protocol: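 Transient MRTU transfection of HepG2 → 24 h chemical dosing → total RNA, oligo(dT) RT → PCR, 6-FAM primer extension, HpaI cut → capillary electrophoresis. Endpoint fitted bidirectionally relative to DMSO.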

The target in test [8] is Myc proto-oncogene protein (Homo sapiens) (UniProt P01106). As to the kind of experiment: ATG_Myc_CIS: Attagene CIS-FACTORIAL HepG2 Assay for human Myelocytomatosis (Myc) Proto-Oncogene Transcription Factor (AID 2282990). The note with it: HepG2, Attagene cis-reporter transcription factor activity; actives raise or lower the signal. In a few lines: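 Read-out: fluorescent reporter mRNA fragments resolved by capillary electrophoresis after RT-PCR. Human HepG2 liver cells carried transfected cis-element reporter units and were dosed for 24 h. Gain or loss of signal fitted relative to DMSO baseline.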

A short description of test [9]: ATG_NRF2_ARE_CIS: Attagene CIS-FACTORIAL HepG2 Assay for human Nuclear Factor Erythroid 2 Related Factor 2 (NFR2) response to Antioxidant Response Elements (ARE) (AID 2282992).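 On AC50: reporter mRNA level measured by RT-PCR and capillary electrophoresis fluorescence.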 The settings on record: HepG2 Attagene ARE/NRF2 reporter, transcription factor activity; actives raise or lower the signal. A digest of the protocol: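 HepG2 cells transiently transfected with multiplexed cis-regulated reporter transcription units measure endogenous transcription factor activity. Reporter mRNA at 24 h is quantified by RT-PCR, fluorescent labelling and capillary electrophoresis, with bidirectional fitting relative to DMSO.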

The nature of test [10]: ATG_Oct_MLP_CIS: Attagene CIS-FACTORIAL HepG2 Assay for human Octamer-Binding Transcription Factor (Oct) (AID 2282993). The settings on record: HepG2 Attagene cis-factorial Oct reporter, mRNA; actives raise or lower the signal. A digest of the protocol:
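Transient MRTU transfection of HepG2 → 24 h compound treatment → RNA isolation, reverse transcription, PCR → 6-FAM primer extension, HpaI digest → capillary electrophoresis. Activity fitted both directions against DMSO.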

The target in test [11] is Cellular tumor antigen p53 (Homo sapiens) (UniProt P04637). Kind of test: ATG_p53_CIS: Attagene CIS-FACTORIAL HepG2 Assay for human p53 Transcription Factor (AID 2282994). The note with it: HepG2 p53 cis-element reporter, Attagene mRNA; actives raise or lower the signal. A digest of the protocol:
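HepG2 cells transiently transfected with multiplexed cis-regulated reporter transcription units read endogenous TF activity. After 24 h compound exposure, reporter mRNA was quantified by RT-PCR, fluorescent labelling, HpaI digestion and capillary electrophoresis; bidirectional fits versus DMSO baseline.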

Test [12] is described as follows: BSK_3C_TissueFactor: BioMAP Diversity Plus: 3C Assay for Tissue Factor Biomarker Activity (AID 2282997). The note with it: BioMAP 3C HUVEC, tissue factor biomarker readout; actives raise or lower the signal. In a few lines:
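Dosing of human umbilical vein endothelial cells preceded a 24 h incubation. Tissue Factor was then read by ELISA, with increases and decreases both scored relative to DMSO controls.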

The nature of test [13]: BSK_3C_VCAM1: BioMAP Diversity Plus: 3C Assay for Vascular cell adhesion molecule 1 (VCAM1) Biomarker Activity (AID 2282999). The note with it: BioMAP 3C HUVEC, VCAM1 ELISA, cytokine-stimulated; actives raise or lower the signal. In a few lines:
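Human umbilical vein endothelial cells (3C system), biomarker read by ELISA 24 h after dosing; bidirectional fit against DMSO baseline. Cytotoxicity tracked by SRB total-protein staining in parallel cultures at biomarker time.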
In general terms: An ELISA detects its analyte on a solid surface through an enzyme-linked reagent.

Test [14] is described as follows: BSK_4H_Eotaxin3: BioMAP Diversity Plus: 4H Assay for Eotaxin 3 Biomarker Activity (AID 2283000).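 On outcome: CCL26 protein level quantified by ELISA in parallel with SRB cytotoxicity check.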 The settings on record: primary human endothelial cells (HUVEC); actives raise or lower the signal. In a few lines: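 Human umbilical vein endothelial cells (BSK_4H system) dosed with test chemical; Eotaxin-3 (CCL26) measured by ELISA 24 h after dosing. Bidirectional curve fitting relative to DMSO negative control as baseline.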

Test [15] deals with Bile acid receptor (Homo sapiens) (UniProt Q96RI1). As to the kind of experiment: ATG_FXR_TRANS: Attagene TRANS-FACTORIAL HepG2 Assay for Farnesoid X Receptor (FXR) (AID 2282979; active means hit-call score of the fitted dose curve at least 0.9, where 1 is the maximum;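 further: hits raise reporter mRNA above DMSO so AC50 marks FXR activation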). The settings on record: HepG2 Attagene TRANS FXR-GAL4 reporter transcription. A digest of the protocol:
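Reporter transcripts from transfected HepG2 cells were measured 24 h after dosing, using RT-PCR with capillary electrophoresis of 6-FAM-labelled fragments. The read-out reflects activity of exogenous FXR-Gal4 chimera on GAL4-UAS units, with induction relative to DMSO.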

Test [16] is described as follows: ATG_M_06_TRANS: Attagene TRANS-FACTORIAL HepG2 Assay for M06 Transcription Factor (Internal Marker) (AID 2282983; active means hit-call score of the fitted dose curve at least 0.9, where 1 is the maximum). The note with it: HepG2 Attagene TRANS M06 internal marker reporter. In a few lines: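 Cells: HepG2, transient multi-reporter transfection. Exposure: 24 h. Detection: RT-PCR, 6-FAM labelling, HpaI digestion (2 h, 37 °C), capillary electrophoresis. Baseline: DMSO.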

Test [17] has as its target human Peroxisome Proliferator-activated Receptor alpha (PPARa), PPARA (gene 5465) (UniProt Q07869). As to the kind of experiment: ATG_PPARa_TRANS: Attagene TRANS-FACTORIAL HepG2 Assay for human Peroxisome Proliferator-activated Receptor alpha (PPARa) (AID 2283001; active means hit-call score of the fitted dose curve at least 0.9, where 1 is the maximum;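 on AC50: potency for gain of reporter signal over DMSO so agonist or activator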). A digest of the protocol: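 Measures transcriptional activity of an exogenous chimeric PPARa-Gal4 protein in transiently transfected HepG2 cells after 24 h dosing. Reporter mRNA quantified via RT-PCR and capillary electrophoresis; DMSO served as negative control.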

Test [18] concerns the target Glucocorticoid receptor (Homo sapiens) (UniProt P04150). Kind of test: ATG_GR_TRANS: Attagene TRANS-FACTORIAL HepG2 Assay for human Glucocorticoid Receptor (GR) (AID 2282978; active means hit-call score of the fitted dose curve at least 0.9, where 1 is the maximum;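 further: activators score as hits since higher reporter transcript over DMSO is fitted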). The settings on record: HepG2 Attagene TRANS GR reporter, mRNA transcription. In a few lines:
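Exogenous NR-GAL4 fusion activity was assessed through induced GAL4-UAS reporter transcripts in transfected human HepG2 cells, quantified after 24 h by RT-PCR and fluorescent capillary electrophoresis with DMSO as baseline.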

A short description of test [19]: ATG_NF_kB_CIS: Attagene CIS-FACTORIAL HepG2 Assay for human Nuclear Factor Kappa B (NF-kB) (AID 2282991). The note with it: HepG2 Attagene cis-factorial NF-kB reporter mRNA; actives raise or lower the signal. A digest of the protocol:
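Endpoint from a 52-component multiplexed HepG2 reporter panel: cis-regulated transcription units transiently transfected, 24 h dosing, reporter mRNA quantified by RT-PCR and capillary electrophoresis, scored as increase or decrease against DMSO.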

Test [20] can be described thus: BSK_3C_uPAR: BioMAP Diversity Plus: 3C Assay for Urokinase-type plasminogen activator receptor (uPAR) Biomarker Activity (AID 2282998). The settings on record: BioMAP 3C HUVEC, uPAR biomarker ELISA; actives raise or lower the signal. In a few lines:
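ELISA readout of uPAR on human vascular endothelium (umbilical vein primary cells), taken 24 h after chemical dosing. Increases and decreases are both fitted relative to DMSO vehicle.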

“And” between values parts separate entries of the source, which are not always exact repeats. Equal values may be shown once. Records with an inconclusive call do not appear. Some structures have more than one record in an assay (separate samples or runs), and their calls can disagree. The source made the active and inactive calls. How the source made its calls, unless noted: active means hit-call score of the fitted dose curve at least 0.9, where 1 is the maximum; inactive means score below 0.9.

Sequence of Bile acid receptor (Homo sapiens) (Q96RI1 whole entry, looked up, the tested form may be a part): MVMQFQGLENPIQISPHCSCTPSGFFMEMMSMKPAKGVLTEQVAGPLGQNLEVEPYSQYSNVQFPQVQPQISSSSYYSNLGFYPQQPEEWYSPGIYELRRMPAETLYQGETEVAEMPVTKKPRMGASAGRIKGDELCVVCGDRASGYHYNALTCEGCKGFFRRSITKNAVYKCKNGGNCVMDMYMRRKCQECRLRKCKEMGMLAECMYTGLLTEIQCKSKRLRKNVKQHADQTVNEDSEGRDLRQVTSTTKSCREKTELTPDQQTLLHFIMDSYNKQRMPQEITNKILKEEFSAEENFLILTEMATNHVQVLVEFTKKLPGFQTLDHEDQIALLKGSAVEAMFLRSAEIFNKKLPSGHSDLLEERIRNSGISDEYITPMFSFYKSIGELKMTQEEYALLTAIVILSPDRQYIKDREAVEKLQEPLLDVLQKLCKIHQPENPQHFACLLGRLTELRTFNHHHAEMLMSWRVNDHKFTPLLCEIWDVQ
Sequence of Oxysterols receptor LXR-beta (Homo sapiens) (P55055 whole entry, looked up, the tested form may be a part): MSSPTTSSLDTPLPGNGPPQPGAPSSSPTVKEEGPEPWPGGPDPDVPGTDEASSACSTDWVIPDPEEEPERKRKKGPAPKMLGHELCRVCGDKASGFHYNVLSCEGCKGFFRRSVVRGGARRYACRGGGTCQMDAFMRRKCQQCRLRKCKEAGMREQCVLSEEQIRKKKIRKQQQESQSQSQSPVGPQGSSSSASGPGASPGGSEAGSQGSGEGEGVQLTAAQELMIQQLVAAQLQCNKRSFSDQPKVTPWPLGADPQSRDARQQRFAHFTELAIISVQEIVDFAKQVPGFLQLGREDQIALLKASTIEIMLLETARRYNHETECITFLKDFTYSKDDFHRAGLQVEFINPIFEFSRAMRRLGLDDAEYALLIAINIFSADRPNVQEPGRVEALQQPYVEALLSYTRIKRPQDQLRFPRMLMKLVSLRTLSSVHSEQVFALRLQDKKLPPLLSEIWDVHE
Sequence of human Peroxisome Proliferator-activated Receptor alpha (PPARa), PPARA (gene 5465) (Q07869 whole entry, looked up, the tested form may be a part): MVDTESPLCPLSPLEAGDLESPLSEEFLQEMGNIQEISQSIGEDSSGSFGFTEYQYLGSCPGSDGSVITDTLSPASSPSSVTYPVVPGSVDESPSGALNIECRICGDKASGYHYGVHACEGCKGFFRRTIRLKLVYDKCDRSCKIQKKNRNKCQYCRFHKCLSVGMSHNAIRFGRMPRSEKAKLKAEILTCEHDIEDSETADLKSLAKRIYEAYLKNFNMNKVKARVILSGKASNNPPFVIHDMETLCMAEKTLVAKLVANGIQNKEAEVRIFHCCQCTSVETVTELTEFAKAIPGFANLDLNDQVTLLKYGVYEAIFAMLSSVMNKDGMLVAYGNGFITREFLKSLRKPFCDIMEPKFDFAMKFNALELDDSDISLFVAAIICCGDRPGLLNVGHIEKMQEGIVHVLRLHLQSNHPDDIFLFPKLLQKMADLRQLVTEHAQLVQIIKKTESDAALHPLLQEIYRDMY
Sequence of Myc proto-oncogene protein (Homo sapiens) (P01106 whole entry, looked up, the tested form may be a part): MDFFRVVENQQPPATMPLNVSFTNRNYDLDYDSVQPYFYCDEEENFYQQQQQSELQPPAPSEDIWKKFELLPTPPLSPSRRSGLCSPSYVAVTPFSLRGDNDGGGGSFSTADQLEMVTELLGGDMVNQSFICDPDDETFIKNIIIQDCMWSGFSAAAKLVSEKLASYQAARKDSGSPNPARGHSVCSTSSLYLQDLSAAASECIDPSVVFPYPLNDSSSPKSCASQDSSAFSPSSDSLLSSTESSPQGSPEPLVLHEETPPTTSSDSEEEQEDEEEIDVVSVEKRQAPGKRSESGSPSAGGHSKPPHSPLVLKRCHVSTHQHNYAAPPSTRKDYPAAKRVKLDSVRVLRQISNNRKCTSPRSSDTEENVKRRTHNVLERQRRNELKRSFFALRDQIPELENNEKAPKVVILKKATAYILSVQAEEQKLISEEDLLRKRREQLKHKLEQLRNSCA
Sequence of Nuclear receptor subfamily 4 group A member 2 (Homo sapiens) (P43354 whole entry, looked up): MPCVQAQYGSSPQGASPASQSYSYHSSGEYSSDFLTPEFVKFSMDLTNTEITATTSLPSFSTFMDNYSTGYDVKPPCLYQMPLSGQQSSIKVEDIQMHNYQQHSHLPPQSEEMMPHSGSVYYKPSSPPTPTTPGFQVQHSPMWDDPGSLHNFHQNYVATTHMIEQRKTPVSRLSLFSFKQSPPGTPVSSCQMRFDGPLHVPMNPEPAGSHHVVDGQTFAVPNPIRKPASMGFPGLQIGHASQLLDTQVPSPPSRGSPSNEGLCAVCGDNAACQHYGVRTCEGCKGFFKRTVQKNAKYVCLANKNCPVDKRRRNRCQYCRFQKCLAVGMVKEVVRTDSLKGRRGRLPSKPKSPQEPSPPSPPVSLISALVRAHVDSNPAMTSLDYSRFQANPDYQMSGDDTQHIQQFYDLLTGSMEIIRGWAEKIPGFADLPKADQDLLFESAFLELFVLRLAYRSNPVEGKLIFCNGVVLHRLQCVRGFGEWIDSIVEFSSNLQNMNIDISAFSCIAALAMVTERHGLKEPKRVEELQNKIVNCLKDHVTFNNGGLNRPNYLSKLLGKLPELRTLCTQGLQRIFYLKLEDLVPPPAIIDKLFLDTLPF
Sequence of Oxysterols receptor LXR-alpha (Homo sapiens) (Q13133 whole entry, looked up, the tested form may be a part): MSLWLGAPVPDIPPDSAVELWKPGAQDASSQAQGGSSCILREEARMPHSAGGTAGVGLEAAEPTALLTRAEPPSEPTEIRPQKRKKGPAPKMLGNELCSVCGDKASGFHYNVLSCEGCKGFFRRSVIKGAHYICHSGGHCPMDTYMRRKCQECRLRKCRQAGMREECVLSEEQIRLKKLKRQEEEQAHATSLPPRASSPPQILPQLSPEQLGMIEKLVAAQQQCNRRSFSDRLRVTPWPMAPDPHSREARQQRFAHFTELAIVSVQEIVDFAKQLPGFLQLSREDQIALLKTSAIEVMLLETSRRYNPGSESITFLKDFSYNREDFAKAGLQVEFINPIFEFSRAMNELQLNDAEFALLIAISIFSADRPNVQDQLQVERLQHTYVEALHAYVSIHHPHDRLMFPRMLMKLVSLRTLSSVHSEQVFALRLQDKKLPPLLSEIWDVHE
Sequence of Nuclear respiratory factor 1 (Homo sapiens) (Q16656 whole entry, looked up): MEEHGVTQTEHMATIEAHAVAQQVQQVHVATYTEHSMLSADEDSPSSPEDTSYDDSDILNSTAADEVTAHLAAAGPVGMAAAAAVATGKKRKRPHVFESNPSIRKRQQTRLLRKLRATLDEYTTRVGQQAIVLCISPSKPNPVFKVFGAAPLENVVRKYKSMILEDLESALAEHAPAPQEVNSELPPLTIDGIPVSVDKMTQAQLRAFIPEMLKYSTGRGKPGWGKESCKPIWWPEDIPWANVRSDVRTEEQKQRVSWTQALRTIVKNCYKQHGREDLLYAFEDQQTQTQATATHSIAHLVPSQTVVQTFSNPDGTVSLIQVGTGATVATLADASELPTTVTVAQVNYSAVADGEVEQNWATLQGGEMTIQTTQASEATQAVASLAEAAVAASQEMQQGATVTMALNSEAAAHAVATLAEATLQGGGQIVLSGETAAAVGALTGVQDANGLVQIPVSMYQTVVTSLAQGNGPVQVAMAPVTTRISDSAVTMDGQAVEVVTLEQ
Sequence of Transcriptional activator Myb (Homo sapiens) (P10242 whole entry, looked up): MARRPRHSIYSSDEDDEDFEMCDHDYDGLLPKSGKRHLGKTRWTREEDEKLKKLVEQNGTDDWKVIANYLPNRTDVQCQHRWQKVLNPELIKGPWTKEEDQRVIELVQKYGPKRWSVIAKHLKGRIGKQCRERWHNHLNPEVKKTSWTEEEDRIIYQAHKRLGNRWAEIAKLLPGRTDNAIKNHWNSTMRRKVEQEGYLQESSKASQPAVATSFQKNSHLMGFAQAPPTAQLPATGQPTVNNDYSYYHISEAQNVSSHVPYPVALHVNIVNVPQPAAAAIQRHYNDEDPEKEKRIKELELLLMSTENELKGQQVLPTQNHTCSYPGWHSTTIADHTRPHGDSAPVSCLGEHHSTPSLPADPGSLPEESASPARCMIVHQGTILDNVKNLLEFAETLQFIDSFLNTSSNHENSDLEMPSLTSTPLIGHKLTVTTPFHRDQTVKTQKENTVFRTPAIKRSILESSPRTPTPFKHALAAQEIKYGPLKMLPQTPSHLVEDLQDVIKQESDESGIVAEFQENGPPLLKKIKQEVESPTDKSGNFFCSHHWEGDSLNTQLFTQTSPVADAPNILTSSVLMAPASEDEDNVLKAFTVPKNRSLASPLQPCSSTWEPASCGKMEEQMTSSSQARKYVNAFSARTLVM
Sequence of Cellular tumor antigen p53 (Homo sapiens) (P04637 whole entry, looked up): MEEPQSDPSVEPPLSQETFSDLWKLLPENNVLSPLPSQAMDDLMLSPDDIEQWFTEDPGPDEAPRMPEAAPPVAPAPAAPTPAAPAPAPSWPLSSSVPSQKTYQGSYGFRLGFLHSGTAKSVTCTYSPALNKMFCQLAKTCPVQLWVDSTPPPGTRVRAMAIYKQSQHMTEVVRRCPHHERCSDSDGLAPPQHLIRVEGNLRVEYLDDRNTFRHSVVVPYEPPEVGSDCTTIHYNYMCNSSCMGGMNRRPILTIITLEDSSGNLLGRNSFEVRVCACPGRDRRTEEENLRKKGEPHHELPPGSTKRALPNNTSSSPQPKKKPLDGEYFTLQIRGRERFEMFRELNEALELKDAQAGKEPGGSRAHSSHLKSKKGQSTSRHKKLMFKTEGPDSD

On to `CNC(=O)Oc1cccc2c1OC(C)(C)C2`, for which the result in test [1], in test [2], in test [3], in test [4], in test [5] and in [6] was inactive. Further, the result in [7], in [8], in [9], in test [10], in test [11] and in test [12] was inactive. The outcome in test [13] and in test [14] was inactive.
Regarding `CCNS(=O)(=O)C(F)(F)C(F)(F)C(F)(F)C(F)(F)C(F)(F)C(F)(F)C(F)(F)C(F)(F)F`, the call in test [15], in test [1], in [2], in test [16], in [3] and in [4] was inactive. For the same compound, the outcome in test [5], in test [6], in [7], in test [8], in test [10] and in [12] was inactive. The outcome in test [13], in test [14] and in [17] was inactive. Also, the AC50 (in general, the concentration at which the activity in the assay is half-maximal) in [1] was 42.3 µM (active) and 39.2 µM (active); in test [5], 25.8 µM (active); in test [7], 117 µM (active) and 61.4 µM (active); in test [8], 96.5 µM (active); in test [9], 25.7 µM (active) and 41.5 µM (active) and 13.3 µM (active); in [10], 96.5 µM (active). For the same compound, the AC50 in [13] is 14.8 µM (active); in test [14], 22.4 µM (active) and 17 µM (active); in test [17], 63.9 µM (active) and 56.2 µM (active).
As to `O=[N+]([O-])c1ccc(Oc2ccc(Cl)cc2Cl)cc1`, the outcome in [18], in [16], in test [3], in test [4], in test [5] and in [6] was inactive. Further, the compound was classed as inactive in test [7], in [8], in test [19], in test [9], in [10] and in test [11]. In addition, the outcome in [13] and in test [17] was inactive. The AC50 in test [20] is 9.38 µM (active); in [14] it was 33.6 µM (active).
